GALR2 antag: antagonists of human galanin receptor 2 (GALR2); GALR2-expressing cells, antagonist mode; 140,000 compounds, 0.39% hits; AID 828; O43603; inhibition, % at 4 µM; in the data active = inhibition above about 27%;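 also: cells stimulated with galanin 1-16 at roughly its EC80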
Target sequence (O43603 whole entry, looked up): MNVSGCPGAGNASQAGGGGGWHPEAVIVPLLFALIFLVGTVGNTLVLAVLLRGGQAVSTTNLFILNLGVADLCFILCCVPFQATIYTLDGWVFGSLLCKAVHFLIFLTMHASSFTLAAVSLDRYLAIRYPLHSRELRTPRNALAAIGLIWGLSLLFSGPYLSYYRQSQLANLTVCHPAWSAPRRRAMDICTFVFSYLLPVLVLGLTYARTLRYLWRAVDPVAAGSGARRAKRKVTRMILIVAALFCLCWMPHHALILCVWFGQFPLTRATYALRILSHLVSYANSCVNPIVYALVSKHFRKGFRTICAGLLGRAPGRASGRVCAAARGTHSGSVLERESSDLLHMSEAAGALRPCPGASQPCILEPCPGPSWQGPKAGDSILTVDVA
S1P2 blocker: antagonists of human S1P2 receptor | O95136 | cell-based S1P2 antagonist assay, inhibition at 5 uM | inhibition, % at 5 µM | 97,000 compounds, 0.21% hits | AID 736; in the data active = inhibition above about 45%;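 also: CRE beta-lactamase reporter cells expressing human S1P2 stimulated with S1P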
Smad3 inh: blocks human Smad3 binding to FoxH1 peptide; TR-FRET Smad3/Dy647-FoxH1 peptide binding, europium anti-His; inhibition, % at 25 µM; P84022; 88,000 compounds, 0.29% hits;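 active = compounds that reduce the energy-transfer binding signal between the protein and its labelled peptide by more than half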
GALR2 agonist: activates the human galanin receptor 2; O43603; GALR2-expressing cells, agonist activation read-out; activation, % (test concentration not listed); 140,000 compounds, 0.48% hits; AID 803; in the data active = activation above about 5%, passing the limit was not always enough
S1P2 ag: agonists of human S1P2 receptor | O95136 | S1P2-expressing cell line, agonist reporter read-out | activation, % at 4.5 µM | 97,000 compounds, 0.46% hits; in the data active = activation above about 16%
MT1-MMP txn act: MT1-MMP promoter transcription activation. AID 750. 86,000 compounds, 0.16% hits. activation factor at 10 µM. HT1080 MT1-MMP promoter luciferase reporter, luminescence, overnight; hits give high values;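 active = activation factor of at least 2 for MT1-MMP transcription at 10 µM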
A number is an active result; . = inactive; / = not tested or not shown; [ ] = dose if it differs, or a comment. The list is not random: actives were taken first. Their share in the collection is about 1.4%.

SMILES | GALR2 antag | S1P2 blocker | Smad3 inh | GALR2 agonist | S1P2 ag | MT1-MMP txn act
O=C(O)C1CC2(C1)CC(C(=O)O)C2 (centres undefined) | / | / | . | / | / | /
O=c1c2c(-c3ccco3)csc2nc(SCc2cn3cccnc3n2)n1-c1ccccc1 | . | . | . | . | 20.0 | .
O=C(CCn1c(SCC(=O)NCc2ccco2)nc2ccccc2c1=O)NCCc1ccccc1 | . | . | . | . | . | .
OC[C@@H]1O[C@H](N2CCN([C@@H]3O[C@H](CO)[C@@H](O)[C@H](O)[C@H]3O)CC2)[C@@H](O)[C@H](O)[C@H]1O | / | / | . | / | / | /
C/C(=N\Nc1nc(C)cc(=O)[nH]1)C(=O)O | / | / | . | / | / | /
COC(=O)c1[nH]c2cccc(OC)c2c1NC(=O)CN1CCOCC1 | . | . | . | . | . | .
Cc1nc2ccc(-c3nc4ccccc4o3)cc2[nH]1 | . | . | . | . | . | .
NNC(=O)c1ccc[n+](CCc2ccccc2)c1 | / | / | . | / | / | /
Cc1cc2sc(C(=O)O)c(C)c2s1 | . | . | 54.0[fluorescence artefact?] | . | . | .
[O-][n+]1onc2c1CCc1c-2nn(-c2ccccc2Cl)[n+]1[O-] | 41.9 | . | . | . | . | .
O=C(O)CSCc1cccc2ccccc12 | / | / | . | / | / | /
COc1cc(-c2nc(S(=O)(=O)c3ccc(C)cc3)c(N3CCOCC3)o2)cc(OC)c1OC | . | . | . | . | 18.0 | .
CC(=NC1CCCCC1)c1ccccc1O | / | / | . | / | / | /
c1ccc(OCCSc2nnnn2-c2ccccc2)cc1 | . | . | . | . | 62 | .
Cc1nc(N)sc1-c1csc(Nc2ccccc2)n1 | . | . | . | . | . | 2.3
O=C(CSc1nc2ccccc2o1)N1CCN(S(=O)(=O)c2ccc3ccccc3c2)CC1 | . | / | / | . | / | /
O=C(CCCn1c(=S)[nH]c2cc3c(cc2c1=O)OCO3)N1CCN(c2ccccc2F)CC1 | . | . | . | . | 31.5 | .
Cc1n[nH]c(C)c1N1C(=O)c2cccc3c(N4CCCCCC4)ccc(c23)C1=O | . | . | . | . | . | /
COC(=O)c1sc(N)c(C(=O)OC)c1CSc1nc2sc3c(c2c(=O)n1C)CCC3 | . | . | . | . | 27 | /
COC(=O)[C@H]1C[C@@H]1[C@H](NC(=O)[C@@H]1CCCN1C(=O)OC(C)(C)C)c1ccccc1 | / | / | / | / | / | .
Cc1c(Cl)cccc1NC(=O)C[C@H]1Sc2ccccc2NC1=O | / | / | . | / | / | /
O=c1oc2ccccc2n1CSc1nc2ccccc2s1 | . | . | . | . | . | 2.1
C[C@H](CN(C)C)C(=O)c1ccccc1C(=O)O | / | / | . | / | / | /
CCCCc1ccc(NC(=O)COc2ccc(C(=O)Nc3ccccc3OC)cc2)cc1 | . | / | / | . | / | /
COCCCNC(=O)c1c(N)n(/N=C/c2cccs2)c2nc3ccccc3nc12 | . | / | . | 20 | / | .
SMILES | GALR2 antag | S1P2 blocker | Smad3 inh | GALR2 agonist | S1P2 ag | MT1-MMP txn act
CC(=NCC(=O)O)c1ccccc1 | / | / | . | / | / | /
CCS(=O)CCSC(=N)N (centres undefined) | . | . | . | . | . | .
Cc1ccc(C(=O)c2cc([N+](=O)[O-])ccc2N2CCOCC2)cc1 | . | / | / | . | / | /
CC(C)C(NC(=O)/C=C/c1cccc([N+](=O)[O-])c1)C(C)C | . | / | / | . | / | /
COc1cc(Cn2c(N)c(C#N)c3nc4ccccc4nc32)cc(OC)c1 | . | . | . | 13 | . | .
CC1=C/C(=N\O)[C@H]([C@@H]2C=C(C)CC(C)(C)[C@H]2O)C(C)(C)C1 | / | / | . | / | / | /
COc1cccc(Cn2c(N)c(C#N)c3nc4ccccc4nc32)c1OC | . | . | . | . | 24 | .
CC(C)(C)c1ccc(-c2nc(C#N)c(NCc3ccncc3)o2)cc1 | . | . | . | . | . | 2
O=C(O)c1cc(C(=O)O)nc(C(=O)O)c1 | / | / | . | / | / | /
COCCNC(=O)c1c(N)n(CCCn2ccnc2)c2nc3ccccc3nc12 | . | . | . | . | 18 | .
S=c1nc(-c2nc(=S)[nH]c3c2CCCCCCCCCC3)c2c([nH]1)CCCCCCCCCC2 | / | / | . | / | / | /
CCOC(=O)N1CCN(C(=O)CSCC(=O)Nc2nc(-c3ccc(-c4ccccc4)cc3)cs2)CC1 | . | 86.8 | . | . | . | /
O=c1cc(-c2ccccc2Cl)oc2cc(O)cc(O)c12 | . | / | / | . | / | /
N#Cc1c(-c2ccco2)nc(SCc2ccc(F)cc2)[nH]c1=O | . | . | . | . | . | .
C=CCn1c(N)c(C(=O)Nc2ccccc2)c2nc3ccccc3nc21 | . | / | . | 8.1 | / | .
COc1ccc(Cn2c(N)c(C#N)c3nc4ccccc4nc32)cc1 | . | . | / | . | 31 | /
CN=C(N)/N=C(\N)Nc1cc2ccccc2c2ccccc12 | / | / | . | / | / | /
CC(C)n1c(SCC(=O)Nc2nc3ccccc3s2)nc2c1c(=O)n(C)c(=O)n2C | . | . | . | . | 18.8 | .
O=C1CCc2nc3sc4c(c3c(=O)n2N1)CCCC4 | . | . | . | . | . | .
NC1=NC(=O)/C(=C/c2cn(Cc3ccccc3)c3ccccc23)S1 | . | / | / | 5.3 | / | /
C[C@@H](CCC[C@@H]1SC[C@H]2NC(=O)N[C@@H]12)C(=O)O | / | / | . | / | / | /
Cc1cc(-c2nnc(SCC(=O)NC3CCCC3)o2)no1 | . | . | . | . | 70 | .
Cc1ccccc1CNC1CCCCC1 | . | / | / | . | / | /
Nc1ccc(-c2nc3ccc(-c4nc5ccccc5o4)cc3[nH]2)cc1 | . | . | / | 6.4 | . | .
Cc1cc(=O)[nH]c(N/N=C/c2sccc2C)n1 | . | / | / | . | / | /
SMILES | GALR2 antag | S1P2 blocker | Smad3 inh | GALR2 agonist | S1P2 ag | MT1-MMP txn act
Cc1ccc(S(=O)(=O)Nc2ccc3nc(C)sc3c2)cc1 | . | . | . | . | . | .
CCCCCCN1CC(O)=C(c2nc3ccccc3[nH]2)C1=N | . | / | . | 7.2 | / | .
CCOC(=O)c1c(NC(=O)CSc2n[nH]c(-c3ccco3)n2)sc(C)c1C | . | . | . | . | 23 | .
Cc1ccc(S(=O)(=O)Oc2ccc(C3C4=C(CCCC4=O)N(CCC(=O)O)C4=C3C(=O)CCC4)cc2Cl)cc1 | . | / | / | 6.6 | / | /
CCOc1ccc2nc(NC(=O)CSc3nc4c(c(=O)n(C)c(=O)n4C)n3C(C)C)sc2c1 | . | / | . | . | / | .
Cc1sc(/N=C/c2ccccc2O)c(C#N)c1C | . | . | . | . | . | 2
CSc1nc(SCCO)c2sc3nc(-c4ccco4)c4c(c3c2n1)CC(C)(C)OC4 | . | . | / | 6.3 | . | /
COc1ccc(C(=O)n2nc(C)cc2Nc2ccccc2)cc1 | . | . | . | . | . | 2.1
CS(=O)(=O)NCc1nnc(SCC(=O)NC2CCCCC2)n1-c1ccc(F)cc1 | . | . | . | . | 103 | .
Oc1ccccc1CNc1cnc2ccccc2c1 | . | . | . | . | . | 2.1
Cn1c(=O)c2[nH]c(CCC(=O)O)nc2n(C)c1=O | / | / | . | / | / | /

Bioassay records as filed in PubChem BioAssay.
